Consider 8 compounds from PubChem BioAssay (EPA / NIEHS).

The target of assay [1] is Peroxisome proliferator-activated receptor gamma (Homo sapiens) (UniProt P37231). The assay is described as follows: NVS_NR_hPPARg: NovaScreen (NVS) Nuclear Receptor Binding Assay for human Peroxisome Proliferator-activated Receptor gamma (PPARg) (AID 2283370). A digest of the protocol:
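FP read-out, 2 h post-dose, cell-free extracted receptor protein. Signal loss vs DMSO negative control = binding activity. Single-conc duplicate HTS at 25 uM; concentration-response follow-up for actives.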

Assay [2] addresses Estrogen receptor (Homo sapiens) (UniProt P03372). Briefly: OT_ERa_GFPERaERE_0480: Odyssey Thera (OT) 8-hour HeLa Transcription Induction Assay for Estrogen Receptor (AID 2283381; active means hit-call score of the fitted dose curve at least 0.9, where 1 is the maximum; inactive means score below 0.9). A digest of the protocol: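 Fluorescence microscopy with high-content image analysis measures ERE-driven GFP induction in HeLa cells at 8 h post-dose. Increases fitted against DMSO baseline.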
Assay [3] shares this target. The assay is described as follows: OT_ERa_GFPERaERE_0120: Odyssey Thera (OT) 2-hour HeLa Transcription Induction Assay for Estrogen Receptor (AID 2283382). The gist of the method:
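Fluorescence-microscopy images of the GFP-ERα/ERE reporter, scored by high-content image algorithms, give the readout. HeLa exposure lasted 2 h, and only signal increase over DMSO was fitted.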

Assay [4] addresses Bile acid receptor (Homo sapiens) (UniProt Q96RI1). Briefly: OT_FXR_FXRSRC1_1440: Odyssey Thera (OT) 24-hour HEK293T Protein-Complementation Assay for Farnesoid X receptor/SRC-1 Co-activator (AID 2283384). The gist of the method: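 Protein-fragment complementation: FXR and SRC-1 fused to reporter fragments that reassemble on interaction, read by fluorescence intensity. Human HEK293T cells measured 24 h post-dose; positive-direction fit versus DMSO.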

Assay [5] has as its target Retinoic acid receptor RXR-alpha (Homo sapiens) (UniProt P19793). The assay is described as follows: OT_NURR1_NURR1RXRa_0480: Odyssey Thera (OT) 8-hour HEK293T Protein Complementation Assay for Nurr1/retinoid X receptor (RXR) (AID 2283385). The gist of the method: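 Interaction of Nurr1 with RXRα read as reconstituted reporter fluorescence in a HEK293T fragment-complementation system, 8 h post-treatment; increase over DMSO baseline analysed.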

Assay [6] has the same target. Briefly: OT_NURR1_NURR1RXRa_1440: Odyssey Thera (OT) 24-hour HEK293T Protein Complementation Assay for Nurr1/retinoid X receptor (RXR) (AID 2283386). A digest of the protocol:
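Gain in fluorescence, fitted relative to DMSO, reflects Nurr1–RXRα association in HEK293T cells after 24 h dosing. Bait and prey are each linked to a reporter-protein fragment that reassembles on interaction.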

In assay [7] the target is Peroxisome proliferator-activated receptor gamma (Homo sapiens) (UniProt P37231). The assay is described as follows: OT_PPARg_PPARgSRC1_0480: Odyssey Thera (OT) 8-hour Protein-Complementation Assay for Peroxisome Proliferator-activated Receptor Gamma / SRC-1 Co-activator (AID 2283387).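 Further: nuclear to cytoplasmic split Venus YFP fluorescence ratio reporting PPARg SRC-1 interaction.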 A digest of the protocol: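 Split-YFP (IFP1/IFP2) PPARg/SRC-1 reporter, HEK293T, 37 °C, 5% CO2; 8 h compound; formaldehyde fix + Draq5; high-content imaging, N/C ratio, ≥350 cells/image, positive direction vs DMSO.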

Assay [8] has as its target human Norepinephrine Transporter (NET), SLC6A2 (gene 6530) (UniProt P23975). The assay is described as follows: NVS_TR_hNET: NovaScreen (NVS) Transporter Assay for human Norepinephrine Transporter (NET) (AID 2283377).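 Further: cell-free membrane protein extracted from CHO cells expressing human NET.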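 On AC50: displacement of radioligand from human NET seen as loss of scintillation signal.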 The gist of the method:
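CHO cell extracts expressing the transporter; tritiated or iodinated tracer displaced competitively; filtration plus scintillation readout at 1 h. Single-point duplicates at 25 uM, concentration series for follow-up; activity = signal drop relative to DMSO.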

Assay [9] deals with mouse Estrogen Receptor alpha (Era), Esr1 (gene 13982) (UniProt P19785). Briefly: NVS_NR_mERa: NovaScreen (NVS) Nuclear Receptor Binding Assay for mouse Estrogen Receptor alpha (Era) (AID 2283378).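 Further: hit means loss of bound radioligand signal relative to DMSO.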 A digest of the protocol:
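Filter scintillation counts of bound radioligand, measured 18 h post-dose, gave the readout; decreased signal relative to DMSO controls indicated displacement from mouse Era. Primary screen ran in duplicate at 25 uM; active chemicals were retested across concentrations.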

The target of assay [10] is Estrogen receptor beta (Homo sapiens) (UniProt Q92731). The assay is described as follows: OT_ER_ERbERb_1440: Odyssey Thera (OT) 24-hour HEK293T Protein-Complementation Assay for Estrogen Receptor-beta/-beta Homodimer (AID 2283380).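 Further: scored as signal increase over DMSO baseline for both agonists and antagonists.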 A digest of the protocol:
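HEK293T cells stably expressing ER beta LBD (aa 310-547) homodimer fragment-complementation reporter, dosed 24 h. Cells formaldehyde-fixed, Draq5-stained; gain in nuclear (agonist) or nuclear plus cytoplasmic (antagonist) fluorescence versus DMSO read by laser scanning cytometry.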

For assay [11], the system named is guinea pig Dopamine Transporter (DAT), gene 100714898. The assay is described as follows: NVS_TR_gDAT: NovaScreen (NVS) Transporter Assay for guinea pig Dopamine Transporter (DAT) (AID 2283369).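 Further: active compounds lower bound radioligand signal relative to DMSO.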 The gist of the method: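 Cell-free striatal membrane prep (guinea pig), 2 h exposure, filtration + scintillation readout of radioligand binding. Single-point 25 uM duplicate; actives rerun singleton, top conc 50 uM.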

For assay [12], the target named is human Dopamine Transporter (DAT), SLC6A3 (gene 6531) (UniProt Q01959). The assay is described as follows: NVS_TR_hDAT: NovaScreen (NVS) Transporter Assay for human Dopamine Transporter (DAT) (AID 2283374).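 Further: activity means loss of bound radioligand signal relative to DMSO.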 A digest of the protocol:
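hDAT membranes + tritiated/iodinated radioligand, competitive displacement; 1 h; filter scintillation readout. Single conc 25 uM (duplicate), then conc-response for actives. DMSO = negative control.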

In assay [13] the target is guinea pig Sigma Receptor, Non-selective Binding, SIGMAR1 (gene 100135589) (UniProt Q60492). Briefly: NVS_OR_gSIGMA_NonSelective: NovaScreen (NVS) Nuclear Receptor Binding Assay for guinea pig Sigma Receptor, Non-selective Binding (AID 2283367). A digest of the protocol:
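Membranes from guinea pig brain incubated with radioligand and test chemical for 1 h, then filtered and scintillation-counted. Duplicate primary testing at 25 uM, with concentration-series follow-up for actives.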

The target of assay [14] is Bile acid receptor (Homo sapiens) (UniProt Q96RI1). Briefly: OT_FXR_FXRSRC1_0480: Odyssey Thera (OT) 8-hour HEK293T Protein-Complementation Assay for Farnesoid X receptor/SRC-1 Co-activator (AID 2283383). A digest of the protocol: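 Binding of FXR to coactivator SRC-1 was read as fluorescence from a reconstituted split reporter in HEK293T cells, 8 h after chemical addition. Only increases in signal versus DMSO were fit.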

The target in assay [15] is Agonist Androgen Response Element (ARE), AR (gene 367) (UniProt P10275). The assay is described as follows: OT_AR_ARELUC_AG_1440: Odyssey Thera (OT) 24-hour CHO-K1 Luciferase Assay for Agonist Androgen Response Element (ARE) (AID 2283379). A digest of the protocol:
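Gain-of-signal reporter endpoint: cells (CHO-K1, hamster) are treated 24 h, luciferin/ATP reagent added, and luminescence compared with DMSO baseline.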

Values joined by “and” are separate entries in the source; they are usually repeats but may differ in a detail not shown here. Equal values may be shown once. Records with an inconclusive call do not appear. Some compounds were tested as several samples or in several runs, with calls that do not always agree. Active and inactive are the calls of the source. How the source made its calls, unless noted: active means hit-call score of the fitted dose curve at least 0.9, where 1 is the maximum; inconclusive means response in the unintended direction; inactive means score below 0.9.

Chain of Bile acid receptor (Homo sapiens) (Q96RI1 whole entry, looked up, the tested form may be a part): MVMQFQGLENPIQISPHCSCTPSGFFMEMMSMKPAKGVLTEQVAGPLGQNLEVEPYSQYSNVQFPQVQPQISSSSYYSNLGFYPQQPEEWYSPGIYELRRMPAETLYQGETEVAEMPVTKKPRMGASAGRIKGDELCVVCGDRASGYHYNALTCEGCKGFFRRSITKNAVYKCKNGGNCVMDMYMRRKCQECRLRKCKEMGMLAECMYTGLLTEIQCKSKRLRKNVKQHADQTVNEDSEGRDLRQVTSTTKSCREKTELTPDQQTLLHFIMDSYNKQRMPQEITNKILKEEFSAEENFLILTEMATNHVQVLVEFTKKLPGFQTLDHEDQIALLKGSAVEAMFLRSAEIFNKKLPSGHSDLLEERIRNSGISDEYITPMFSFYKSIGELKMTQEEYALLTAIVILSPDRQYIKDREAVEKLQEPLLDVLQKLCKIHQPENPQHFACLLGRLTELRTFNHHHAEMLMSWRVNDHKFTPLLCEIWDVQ
Chain of Estrogen receptor beta (Homo sapiens) (Q92731 whole entry, looked up, the tested form may be a part): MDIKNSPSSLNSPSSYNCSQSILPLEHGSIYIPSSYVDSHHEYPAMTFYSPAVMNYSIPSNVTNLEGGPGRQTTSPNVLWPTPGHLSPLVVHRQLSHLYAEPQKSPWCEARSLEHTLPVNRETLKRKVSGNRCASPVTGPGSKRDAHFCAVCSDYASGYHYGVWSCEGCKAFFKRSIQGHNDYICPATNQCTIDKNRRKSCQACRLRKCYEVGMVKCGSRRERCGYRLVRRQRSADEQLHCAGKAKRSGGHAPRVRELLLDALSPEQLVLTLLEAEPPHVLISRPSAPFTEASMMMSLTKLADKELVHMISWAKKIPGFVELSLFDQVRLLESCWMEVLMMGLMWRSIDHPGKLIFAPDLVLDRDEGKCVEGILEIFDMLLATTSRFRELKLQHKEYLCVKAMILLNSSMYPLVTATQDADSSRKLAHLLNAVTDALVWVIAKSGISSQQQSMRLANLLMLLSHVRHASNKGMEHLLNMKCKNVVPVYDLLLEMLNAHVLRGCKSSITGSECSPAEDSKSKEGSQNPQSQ
Chain of Estrogen receptor (Homo sapiens) (P03372 whole entry, looked up): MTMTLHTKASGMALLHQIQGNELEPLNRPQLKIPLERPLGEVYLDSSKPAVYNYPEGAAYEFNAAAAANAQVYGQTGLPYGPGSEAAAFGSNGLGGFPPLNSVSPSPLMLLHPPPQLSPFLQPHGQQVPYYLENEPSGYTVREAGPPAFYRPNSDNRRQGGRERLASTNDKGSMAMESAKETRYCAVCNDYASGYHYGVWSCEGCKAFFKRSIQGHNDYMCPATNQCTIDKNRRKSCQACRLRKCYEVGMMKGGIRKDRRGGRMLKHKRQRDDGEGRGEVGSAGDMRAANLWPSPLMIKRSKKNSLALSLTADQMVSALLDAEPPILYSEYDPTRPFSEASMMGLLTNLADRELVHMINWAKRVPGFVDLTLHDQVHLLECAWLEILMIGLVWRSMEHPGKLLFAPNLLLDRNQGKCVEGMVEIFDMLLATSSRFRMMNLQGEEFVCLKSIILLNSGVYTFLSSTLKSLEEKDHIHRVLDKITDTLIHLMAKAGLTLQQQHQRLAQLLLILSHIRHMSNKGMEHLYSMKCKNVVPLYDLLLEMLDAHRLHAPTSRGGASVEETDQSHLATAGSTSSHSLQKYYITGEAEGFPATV
Chain of Retinoic acid receptor RXR-alpha (Homo sapiens) (P19793 whole entry, looked up, the tested form may be a part): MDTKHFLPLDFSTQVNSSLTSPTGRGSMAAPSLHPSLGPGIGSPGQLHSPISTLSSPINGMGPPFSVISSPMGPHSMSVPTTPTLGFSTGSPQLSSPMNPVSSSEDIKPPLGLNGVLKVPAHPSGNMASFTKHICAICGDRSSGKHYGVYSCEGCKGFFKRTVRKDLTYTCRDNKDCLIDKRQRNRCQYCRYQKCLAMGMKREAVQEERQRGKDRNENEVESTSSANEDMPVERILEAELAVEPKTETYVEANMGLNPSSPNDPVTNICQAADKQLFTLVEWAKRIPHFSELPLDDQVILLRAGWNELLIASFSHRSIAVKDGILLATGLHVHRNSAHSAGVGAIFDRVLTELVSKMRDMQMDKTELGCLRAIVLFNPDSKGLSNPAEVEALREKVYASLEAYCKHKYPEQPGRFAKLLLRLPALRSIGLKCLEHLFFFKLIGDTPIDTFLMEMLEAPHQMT
Chain of mouse Estrogen Receptor alpha (Era), Esr1 (gene 13982) (P19785 whole entry, looked up): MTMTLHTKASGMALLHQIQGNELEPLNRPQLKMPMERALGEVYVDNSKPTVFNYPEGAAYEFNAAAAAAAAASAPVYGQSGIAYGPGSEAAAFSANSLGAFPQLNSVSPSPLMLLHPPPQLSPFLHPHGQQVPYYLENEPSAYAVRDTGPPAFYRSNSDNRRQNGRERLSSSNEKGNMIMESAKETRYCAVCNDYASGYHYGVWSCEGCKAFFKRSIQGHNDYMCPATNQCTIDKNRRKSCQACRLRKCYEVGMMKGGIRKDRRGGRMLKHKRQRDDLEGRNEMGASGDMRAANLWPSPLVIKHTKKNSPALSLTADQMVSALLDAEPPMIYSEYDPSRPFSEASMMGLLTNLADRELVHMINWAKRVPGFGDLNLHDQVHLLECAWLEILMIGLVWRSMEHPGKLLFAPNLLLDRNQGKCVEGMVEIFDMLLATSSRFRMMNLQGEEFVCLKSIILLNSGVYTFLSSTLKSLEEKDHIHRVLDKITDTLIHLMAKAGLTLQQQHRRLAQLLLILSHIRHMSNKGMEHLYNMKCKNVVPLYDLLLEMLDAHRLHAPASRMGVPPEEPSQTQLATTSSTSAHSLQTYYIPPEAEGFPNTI
Chain of human Norepinephrine Transporter (NET), SLC6A2 (gene 6530) (P23975 whole entry, looked up): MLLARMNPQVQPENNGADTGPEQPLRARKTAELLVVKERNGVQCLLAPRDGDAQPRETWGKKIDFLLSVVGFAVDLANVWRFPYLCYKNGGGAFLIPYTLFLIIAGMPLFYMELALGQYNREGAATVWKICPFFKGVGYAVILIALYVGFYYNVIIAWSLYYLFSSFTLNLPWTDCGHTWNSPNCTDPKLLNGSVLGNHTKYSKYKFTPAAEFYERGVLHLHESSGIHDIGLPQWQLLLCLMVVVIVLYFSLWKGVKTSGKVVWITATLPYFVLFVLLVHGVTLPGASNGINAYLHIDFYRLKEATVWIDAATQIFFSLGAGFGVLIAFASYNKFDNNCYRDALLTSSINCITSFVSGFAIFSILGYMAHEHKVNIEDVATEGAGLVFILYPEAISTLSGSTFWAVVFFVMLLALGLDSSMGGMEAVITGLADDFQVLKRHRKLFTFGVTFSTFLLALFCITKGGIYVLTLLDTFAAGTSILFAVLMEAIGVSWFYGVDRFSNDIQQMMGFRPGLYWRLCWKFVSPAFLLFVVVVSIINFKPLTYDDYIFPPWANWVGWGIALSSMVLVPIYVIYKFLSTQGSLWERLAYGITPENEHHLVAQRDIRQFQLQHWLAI
Chain of Peroxisome proliferator-activated receptor gamma (Homo sapiens) (P37231 whole entry, looked up): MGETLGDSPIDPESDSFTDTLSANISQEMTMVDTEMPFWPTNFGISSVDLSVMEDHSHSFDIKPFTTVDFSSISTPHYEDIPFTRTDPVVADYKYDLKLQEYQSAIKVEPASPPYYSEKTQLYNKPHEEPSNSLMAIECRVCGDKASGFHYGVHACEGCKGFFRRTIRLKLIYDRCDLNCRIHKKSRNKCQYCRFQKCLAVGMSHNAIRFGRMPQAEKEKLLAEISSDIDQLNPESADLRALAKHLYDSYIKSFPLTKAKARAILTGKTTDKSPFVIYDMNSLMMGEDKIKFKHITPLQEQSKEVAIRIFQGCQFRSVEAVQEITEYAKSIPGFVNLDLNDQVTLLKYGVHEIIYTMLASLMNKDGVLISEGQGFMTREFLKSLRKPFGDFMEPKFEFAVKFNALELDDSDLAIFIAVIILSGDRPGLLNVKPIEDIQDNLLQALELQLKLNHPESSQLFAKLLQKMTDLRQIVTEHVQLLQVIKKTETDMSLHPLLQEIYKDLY
Chain of Agonist Androgen Response Element (ARE), AR (gene 367) (P10275 whole entry, looked up): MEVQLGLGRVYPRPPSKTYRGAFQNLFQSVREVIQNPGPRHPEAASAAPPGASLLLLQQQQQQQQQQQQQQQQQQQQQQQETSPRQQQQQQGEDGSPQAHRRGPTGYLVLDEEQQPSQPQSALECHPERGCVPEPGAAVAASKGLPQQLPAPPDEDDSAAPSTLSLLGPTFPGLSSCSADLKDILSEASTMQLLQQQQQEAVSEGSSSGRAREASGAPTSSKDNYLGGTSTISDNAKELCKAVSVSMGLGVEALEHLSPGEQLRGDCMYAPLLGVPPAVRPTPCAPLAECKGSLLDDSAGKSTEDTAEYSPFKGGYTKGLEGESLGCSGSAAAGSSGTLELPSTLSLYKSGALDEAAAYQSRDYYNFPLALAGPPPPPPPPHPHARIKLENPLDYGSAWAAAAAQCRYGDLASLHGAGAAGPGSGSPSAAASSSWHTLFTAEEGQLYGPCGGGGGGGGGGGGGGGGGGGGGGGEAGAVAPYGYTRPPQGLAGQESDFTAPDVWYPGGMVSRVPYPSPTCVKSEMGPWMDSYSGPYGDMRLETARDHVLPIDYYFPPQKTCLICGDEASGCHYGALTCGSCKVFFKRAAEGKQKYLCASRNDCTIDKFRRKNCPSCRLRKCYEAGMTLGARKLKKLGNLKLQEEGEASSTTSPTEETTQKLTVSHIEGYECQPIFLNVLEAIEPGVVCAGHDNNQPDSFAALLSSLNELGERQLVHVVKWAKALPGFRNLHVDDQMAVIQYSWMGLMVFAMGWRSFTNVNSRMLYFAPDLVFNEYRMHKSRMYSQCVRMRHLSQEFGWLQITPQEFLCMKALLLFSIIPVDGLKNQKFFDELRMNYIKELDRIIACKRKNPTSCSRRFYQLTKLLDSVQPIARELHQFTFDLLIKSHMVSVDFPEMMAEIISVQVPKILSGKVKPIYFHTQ
Chain of guinea pig Sigma Receptor, Non-selective Binding, SIGMAR1 (gene 100135589) (Q60492 whole entry, looked up): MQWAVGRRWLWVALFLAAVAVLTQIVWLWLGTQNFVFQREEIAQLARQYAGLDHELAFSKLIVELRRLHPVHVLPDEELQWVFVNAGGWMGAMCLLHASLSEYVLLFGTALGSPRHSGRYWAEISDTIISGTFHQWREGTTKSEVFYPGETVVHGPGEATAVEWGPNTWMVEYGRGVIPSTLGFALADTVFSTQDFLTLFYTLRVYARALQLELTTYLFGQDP

For the compound `O=S(=O)(O)C(F)(F)C(F)(F)C(F)(F)C(F)(F)C(F)(F)C(F)(F)F`, the outcome in [1], in assay [2], in [3], in [4], in assay [5] and in [6] was inactive. Further, the compound was classed as inactive in assay [7].

With `O=C(O)C(F)(F)C(F)(F)C(F)(F)C(F)(F)C(F)(F)C(F)(F)C(F)(F)C(F)(F)F`, the result in assay [1], in [8], in [9], in assay [10], in assay [2] and in assay [3] was inactive. Also, the call in assay [4], in assay [5] and in assay [7] was inactive.

For the compound `CC(C)(c1ccccc1)c1ccc(O)cc1`, the AC50 (usually the concentration giving half of the maximal activity seen) in [11] is 15.9 µM (active); in assay [1], 25 µM (active); in assay [12], 5.98 µM (active); in assay [8], 15.5 µM (active); in assay [9] it was 2.98 µM (active) and 11 µM (active); in assay [10], 2 µM (active) and 11.9 µM (active) and 2.17 µM (active). For the same compound, the AC50 is 770 nM (active) and 897 nM (active) and 861 nM (active) in [2]; 633 nM (active) and 791 nM (active) and 967 nM (active) in assay [3]. Also, the call in assay [1], in assay [9] and in assay [7] was inactive.

Regarding `CC(c1ccc(O)cc1)(c1ccc(O)cc1)c1ccc(O)cc1`, the AC50 is 4.96 µM (active) in [1], 768 nM (active) in [9], 3.62 µM (active) in assay [2] and 2.96 µM (active) in assay [3]. For the same compound, the compound was classed as inactive in [5] and in assay [7].

Take `CCCN(CCC)N=O`: the compound was called inactive in [13], in assay [9], in assay [10], in assay [2], in [3] and in assay [5]. Besides, the outcome in assay [6] and in assay [7] was inactive.

For `CO/C=C(/C(=O)OC)c1ccccc1COc1cccc(C(F)(F)F)n1`, the compound was classed as inactive in [1], in assay [10], in assay [2], in assay [3], in assay [5] and in assay [6]. Moreover, the compound was classed as inactive in [7]. Besides, the AC50 is 9.85 µM (active) in assay [14], 3.27 µM (active) in assay [4] and 50 µM (active) in assay [5].

With `NS(=O)(=O)C(F)(F)C(F)(F)C(F)(F)C(F)(F)C(F)(F)C(F)(F)C(F)(F)C(F)(F)F`, the call in assay [1], in [9], in assay [15], in assay [10], in assay [5] and in assay [6] was inactive. The compound was called inactive in [7]. In addition, the AC50 in assay [2] is 42 µM (active); in assay [3] it was 23.7 µM (active); in assay [14], 79.1 µM (active); in assay [4] it was 84.4 µM (active); in assay [5] it was 83.3 µM (active).

Regarding `O=NN(c1ccccc1)c1ccccc1`, the result in assay [11], in assay [1], in [2], in assay [3], in [14] and in assay [4] was inactive. The call in [5], in assay [6] and in assay [7] was inactive. Further, the AC50 in [8] was 14 µM (active).
